Inconclusive results are not listed. Calls of active or inactive are those of the source. Unless noted, the limit is not given here; nearly all actives have AC50 up to about 27 µM.
Assay: viability loss in pontine glioma line – cell-based, JHH-DIPG-1, MIPE4.0, CellTiter-Glo, qHTS, dose response (AID 1347062);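 as to AC50: cells exposed to compound for two days before readout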
Settings: JHH-DIPG-1 viability, CellTiter-Glo ATP luminescence
For `O=c1[nH]cc(F)c(=O)[nH]1`, the outcome was “inactive”. With `CCc1cccc2c3c([nH]c12)C(CC)(CC(=O)O)OCC3` (stereo not given) the outcome was “inactive”. With `Nc1ncn([C@@H]2O[C@H](CO)[C@@H](O)[C@H]2O)c(=O)n1` the AC50 was 2.96 µM (active). In the case of `Cc1ccccc1C(OCCN(C)C)c1ccccc1` (stereo not given), the outcome is reported as “inactive”. For `NC(=O)c1cnccn1`, the outcome was “inactive”. With `CCCCCCNC(=O)n1cc(F)c(=O)[nH]c1=O` the outcome was “inactive”. With `Cc1ncc([N+](=O)[O-])n1CC(C)O` (stereo not given) the outcome was “inactive”. With `N[C@@H](C(=O)N[C@@H]1C(=O)N2C(C(=O)O)=C(Cl)CS[C@H]12)c1ccccc1` the outcome was “inactive”. With `COc1cc2nc(N(C)CCCNC(=O)C3CCCO3)nc(N)c2cc1OC` (stereo not given) the outcome was “inactive”. With `CN(C)CCc1c[nH]c2ccc(C[C@H]3COC(=O)N3)cc12` the outcome was “inactive”. In the case of `Cc1ccc(-c2cc(C(F)(F)F)nn2-c2ccc(S(N)(=O)=O)cc2)cc1`, the outcome is reported as “inactive”. For `O=S(=O)(O)CCS`, the outcome was “inactive”. In the case of `C/C=C/C(=O)N(CC)c1ccccc1C`, the outcome is reported as “inactive”. In the case of `c1ccc2[nH]c(-c3cscn3)nc2c1`, the outcome is reported as “inactive”. With `CCCNCC(O)COc1ccccc1C(=O)CCc1ccccc1` (stereo not given) the outcome was “inactive”. In the case of `NC(=O)N1c2ccccc2CC(=O)c2ccccc21`, the outcome is reported as “inactive”. With `CN(CCOc1ccc(CC2SC(=O)NC2=O)cc1)c1ccccn1` (stereo not given) the outcome was “inactive”. With `COc1ccccc1OCC(O)COC(N)=O` (stereo not given) the outcome was “inactive”. In the case of `CCn1cc(C(=O)O)c(=O)c2cc(F)c(N3CCN(C)CC3)cc21`, the outcome is reported as “inactive”. In the case of `CN1CCCC(n2nc(Cc3ccc(Cl)cc3)c3ccccc3c2=O)CC1` (stereo not given), the AC50 is reported as 2.35 µM (active). For `Clc1ccc2c(c1)C(N1CCNCC1)=Nc1ccccc1O2`, the outcome was “inactive”. With `NS(=O)(=O)c1cc2c(cc1Cl)NC=NS2(=O)=O` the outcome was “inactive”.

Assay: viability loss in pontine glioma line – cell-based, SU-DIPG-IV, MIPE4.0, CellTiter-Glo, qHTS, dose response (AID 1347063; cut-off not given, nearly all actives have AC50 up to about 30 µM;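 also: compound exposure lasted 48 hours before the viability readout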)
Settings: CellTiter-Glo ATP luminescence
In the case of `CCc1nc(N)nc(N)c1-c1ccc(Cl)cc1`, the outcome is reported as “inactive”. With `CCc1cccc2c3c([nH]c12)C(CC)(CC(=O)O)OCC3` (stereo not given) the outcome was “inactive”. In the case of `Nc1ncn([C@@H]2O[C@H](CO)[C@@H](O)[C@H]2O)c(=O)n1`, the AC50 is reported as 0.935 µM (active). With `Cc1ccccc1C(OCCN(C)C)c1ccccc1` (stereo not given) the outcome was “inactive”. With `Cc1ccc(C)c(OCCCC(C)(C)C(=O)O)c1` the outcome was “inactive”. For `NC(=O)c1cnccn1`, the outcome was “inactive”. For `Cc1ncc([N+](=O)[O-])n1CC(C)O` (stereo not given), the outcome was “inactive”. With `N[C@@H](C(=O)N[C@@H]1C(=O)N2C(C(=O)O)=C(Cl)CS[C@H]12)c1ccccc1` the outcome was “inactive”. For `OCCN1CCN(CCCN2c3ccccc3Sc3ccc(C(F)(F)F)cc32)CC1`, the AC50 was 18.7 µM (active). With `CN(C)CCc1c[nH]c2ccc(C[C@H]3COC(=O)N3)cc12` the outcome was “inactive”. In the case of `Cc1ccc(-c2cc(C(F)(F)F)nn2-c2ccc(S(N)(=O)=O)cc2)cc1`, the outcome is reported as “inactive”. In the case of `O=S(=O)(O)CCS`, the outcome is reported as “inactive”. With `Cn1cnc([N+](=O)[O-])c1Sc1ncnc2nc[nH]c12` the outcome was “inactive”. For `c1ccc2[nH]c(-c3cscn3)nc2c1`, the outcome was “inactive”. In the case of `NC(=O)N1c2ccccc2CC(=O)c2ccccc21`, the outcome is reported as “inactive”. For `Cc1cn([C@H]2C[C@H](N=[N+]=[N-])[C@@H](CO)O2)c(=O)[nH]c1=O`, the outcome was “inactive”. In the case of `CN(CCOc1ccc(CC2SC(=O)NC2=O)cc1)c1ccccn1` (stereo not given), the outcome is reported as “inactive”. In the case of `CCn1cc(C(=O)O)c(=O)c2cc(F)c(N3CCN(C)CC3)cc21`, the outcome is reported as “inactive”. In the case of `CN1CCCC(n2nc(Cc3ccc(Cl)cc3)c3ccccc3c2=O)CC1` (stereo not given), the AC50 is reported as 6.62 µM (active). For `Clc1ccc2c(c1)C(N1CCNCC1)=Nc1ccccc1O2`, the outcome was “inactive”. With `NS(=O)(=O)c1cc2c(cc1Cl)NC=NS2(=O)=O` the outcome was “inactive”.

Assay: viability loss in pontine glioma line – cell-based, SU-DIPG-XIII, MIPE5.0, CellTiter-Glo, qHTS, dose response (AID 1347064; cut-off not given, nearly all actives have AC50 up to about 23 µM;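 as to AC50: cells exposed to compound for 48 hours before the viability read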)
Settings: CellTiter-Glo ATP luminescence
With `O=c1[nH]cc(F)c(=O)[nH]1` the outcome was “inactive”. With `Nc1ncn([C@@H]2O[C@H](CO)[C@@H](O)[C@H]2O)c(=O)n1` the AC50 was 1.66 µM (active). For `NC(=O)c1cnccn1`, the outcome was “inactive”. For `OCCN1CCN(CCCN2c3ccccc3Sc3ccc(C(F)(F)F)cc32)CC1`, the AC50 was 9.34 µM (active). For `Cc1ccc(-c2cc(C(F)(F)F)nn2-c2ccc(S(N)(=O)=O)cc2)cc1`, the AC50 was 18.6 µM (active). In the case of `CN[C@H]1CC[C@@H](c2ccc(Cl)c(Cl)c2)c2ccccc21`, the AC50 is reported as 26.3 µM (active). With `O=S(=O)(O)CCS` the outcome was “inactive”. With `C/C=C/C(=O)N(CC)c1ccccc1C` the outcome was “inactive”. In the case of `CCCNCC(O)COc1ccccc1C(=O)CCc1ccccc1` (stereo not given), the outcome is reported as “inactive”. For `COC(=O)Nc1nc2ccc(C(=O)c3ccccc3)cc2[nH]1`, the AC50 was 0.417 µM (active). In the case of `NS(=O)(=O)c1cc2c(cc1Cl)NC=NS2(=O)=O`, the outcome is reported as “inactive”.

Assay: viability loss in pontine glioma line – cell-based, SU-DIPG-XXV, MIPE5.0, CellTiter-Glo, qHTS, dose response (AID 1347065; cut-off not given, nearly all actives have AC50 up to about 26 µM;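 also: cells exposed to compound for 48 hours before ATP readout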)
Settings: CellTiter-Glo ATP luminescence
With `O=c1[nH]cc(F)c(=O)[nH]1` the outcome was “inactive”. With `Nc1ncn([C@@H]2O[C@H](CO)[C@@H](O)[C@H]2O)c(=O)n1` the AC50 was 2.09 µM (active). With `Cc1ccc(C)c(OCCCC(C)(C)C(=O)O)c1` the outcome was “inactive”. With `NC(=O)c1cnccn1` the outcome was “inactive”. With `OCCN1CCN(CCCN2c3ccccc3Sc3ccc(C(F)(F)F)cc32)CC1` the AC50 was 7.42 µM (active). For `O=S(=O)(O)CCS`, the outcome was “inactive”. In the case of `Cn1cnc([N+](=O)[O-])c1Sc1ncnc2nc[nH]c12`, the AC50 is reported as 6.61 µM (active). For `c1ccc2[nH]c(-c3cscn3)nc2c1`, the outcome was “inactive”. In the case of `CN(CCOc1ccc(CC2SC(=O)NC2=O)cc1)c1ccccn1` (stereo not given), the outcome is reported as “inactive”. In the case of `COC(=O)Nc1nc2ccc(C(=O)c3ccccc3)cc2[nH]1`, the AC50 is reported as 0.332 µM (active). With `NS(=O)(=O)c1cc2c(cc1Cl)NC=NS2(=O)=O` the outcome was “inactive”.

Source: PubChem BioAssay
